Measurements as given in PubChem BioAssay (Tox21).
Records with an inconclusive call do not appear. Entries that show only a call come without a potency. Values without a mark were called inactive. Active and inactive are the calls of the source. The rule behind the calls is not given here.

Assay: qHTS assay to identify small molecule antagonists of the estrogen related receptor signaling pathway with the pleiotropic PPARgamma coactivator (PGC) from Tox21 10K library (AID 1224841); note: actives are mostly falling curves and most rising ones were filed inactive; nearly all actives have a fitted effect of over 50% in size
Settings: PGC/ERR reporter cell line, ONE-Glo luciferase, 18 h; series mostly up to 92.4 µM
Source text: U.S. Tox21 Program National Center for Advancing Translational Sciences [NCATS] NIH Chemical Genomics Center [NCGC] U.S. Environmental Protection Agency [EPA] National Institutes of Environmental Health Sciences [NIEHS] National Toxicology Program [NTP] U.S. Food and Drug Administration [FDA] Tox21 Assay Overview: Estrogen related receptors (ERRs), the first orphan nuclear receptors discovered, play an important role in the control of cellular energy metabolism. ERRs are required for high-energy production in response to the environmental challenges. The pleiotropic PPARgamma coactivator (PGC) is a major partner of ERR and a key regulator in energy homeostasis. Together they have been implicated in the etiology of metabolic disorders such as Type 2 diabetes and metabolic syndrome. ERR-alpha was also identified as an adverse marker for breast cancer progression; ERR-alpha-positive tumors have a poor prognosis. To screen and to identify environmental compounds that perturb the ERR and PGC/ERR signaling pathways could provide valuable information for potential therapeutic or preventive measures in the treatment of metabolic disease. For identifying PGC/ERR antagonists, PGC/ERR cell line (provided by NTP) has been used to screen Tox21 10K library.
Tox21 Assay Protocol Summary: The PGC/ERR cells were dispensed at 2,000 cells/5 ul/well in 1536-well white plates using a Multidrop dispenser. After the assay plates were incubated at a 37 C/5% CO2 incubator for 6 hours, 23 nL of compounds dissolved in DMSO, positive and negative controls or DMSO only was transferred to the assay plate by a pin tool. The plates were incubated at 37 C for 18 hours. 4 ul/well of One-Glo reagent was added into the assay plates using a Flying Reagent Dispenser. After 30-minute incubation at room temperature, the luminescence intensity in the plates was measured using a ViewLux plate reader.
Potency is the fitted concentration of half-maximal effect.

For `COCCCN1CCC(NC(=O)c2cc(Cl)c(N)c3c2OCC3)CC1`, which Potency is on record?
Its Potency is “inactive”.

For `CCC(=O)O[C@]1(C(=O)CCl)[C@@H](C)C[C@H]2[C@@H]3CCC4=CC(=O)C=C[C@]4(C)[C@@]3(F)[C@@H](O)C[C@@]21C`, which Potency is on record?
The Potency was “inactive”.

With `Cc1cccc(C)c1OCC(=O)N[C@@H](Cc1ccccc1)[C@@H](O)C[C@H](Cc1ccccc1)NC(=O)[C@H](C(C)C)N1CCCNC1=O` as the compound, how does the Potency read?
Its Potency is 13.3 µM (active).

With `CCCCCCCCCCCCCCOS(=O)(=O)O` as the compound, how does the Potency read?
Its Potency is “inactive”.

For `O=C(O)c1nc(Cl)c(Cl)c(Cl)c1Cl`, which Potency is on record?
Its Potency is “inactive”.

For `C=CC(=O)OCCOc1ccccc1`, which Potency is on record?
The Potency was “inactive”.

For `CC(CSC(=O)c1ccccc1)C(=O)N1C[C@@H](Sc2ccccc2)C[C@H]1C(=O)O` (stereo not given in full), which activity, negative = inhibition is on record?
The activity, negative = inhibition was 1.67% [at 19 µM].

For `Cc1c(N)cccc1[N+](=O)[O-]`, which Potency is on record?
The Potency was “inactive”.

For `Nc1cccc(S(=O)(=O)c2cccc(N)c2)c1`, which Potency is on record?
Its Potency is “inactive”.

For `CCn1cc(C(=O)O)c(=O)c2cnc(N3CCNCC3)nc21`, which Potency is on record?
Its Potency is “inactive”.

Which Potency does the source give for `CCN(CC)CCNC(=O)c1cc(Br)c(N)cc1OC` here?
The Potency was “inactive”.

For `CCOC(=O)C(O)c1ccccc1` (stereo not given), which Potency is on record?
Its Potency is “inactive”.

Which Potency does the source give for `O=C(OCCCCCCOC(=O)c1ccccc1)c1ccccc1` here?
Its Potency is “inactive”.

With `C[C@@H]1C[C@H]2O[C@@]3(O[C@@H]2C(C)(C)O)[C@H](O)[C@@]2(C)[C@@H]4CC[C@H]5C(C)(C)[C@@H](O[C@@H]6OC[C@@H](O)[C@H](O)[C@H]6O)CC[C@@]56C[C@@]46CC[C@]2(C)[C@@H]13` as the compound, how does the Potency read?
Its Potency is “inactive”.

Which Potency does the source give for `CCCCCCCCCCCCCCCCOS(=O)(=O)O` here?
Its Potency is “inactive”.

Which Potency does the source give for `O=[N+]([O-])c1cccc(S(=O)(=O)O)c1` here?
The Potency was 55.3 µM (active).

Which Potency does the source give for `Nc1ccc([N+](=O)[O-])c(C(F)(F)F)c1` here?
The Potency was “inactive”.

With `C=CCOC(=O)CCC1CCCCC1` as the compound, how does the Potency read?
The Potency was “inactive”.

For `CCN(CC)CCNc1ccc(CNC=O)c2sc3ccc(OC)cc3c(=O)c12`, which Potency is on record?
The Potency was “inactive”.

With `CN(C)CCOC(c1ccccc1)c1ccc(Br)cc1` (stereo not given) as the compound, how does the Potency read?
The Potency was “inactive”.

With `OCc1cc(C(O)CNCCCCCCOCCCCc2ccccc2)ccc1O` (stereo not given) as the compound, how does the Potency read?
Its Potency is “inactive”.

With `COc1ccc(C(=O)c2ccc(OC)cc2O)c(O)c1` as the compound, how does the Potency read?
The Potency was “inactive”.

For `COC(C)OC`, which Potency is on record?
Its Potency is “inactive”.

For `Nc1cc(C(=O)O)c(O)c(S(=O)(=O)O)c1`, which Potency is on record?
Its Potency is “inactive”.

With `COc1cc(Cl)ccc1Oc1ccc(Cl)cc1Cl` as the compound, how does the Potency read?
Its Potency is “inactive”.

For `CC(COCCO)OCCO` (stereo not given), which Potency is on record?
The Potency was “inactive”.

Which Potency does the source give for `CCCCOC(=O)CCCCCCCC(=O)OCCCC` here?
The Potency was “inactive”.

Which Potency does the source give for `CCc1c(C(=O)NN2CCCCC2)nn(-c2ccc(Cl)cc2Cl)c1-c1ccc(Br)cc1` here?
The Potency was 4.86 µM (active).

With `N=c1ccn2c(n1)O[C@H]1[C@H](O)[C@@H](CO)O[C@H]12` as the compound, how does the Potency read?
The Potency was “inactive”.

With `COc1ccc(C(=O)N2CCN(CC(=O)N3CCOCC3)CC2)cc1` as the compound, how does the Potency read?
Its Potency is “inactive”.

Which Potency does the source give for `OC(C#CCN1CCCC1)(c1ccccc1)c1ccccc1` here?
The Potency was “inactive”.

With `O=S(=O)(Oc1ccc(Cl)cc1)c1ccccc1` as the compound, how does the Potency read?
Its Potency is “inactive”.

For `CN1Cc2cc(C(=O)N3CCC(C4CCNCC4)CC3)ccc2NC(CC(=O)O)C1=O` (stereo not given), which Potency is on record?
Its Potency is “inactive”.

Which Potency does the source give for `CCN(CC)c1ccc2c(-c3ccccc3C(=O)O)c3ccc(=[N+](CC)CC)cc-3oc2c1` here?
Its Potency is 43.3 µM (active).

Which Potency does the source give for `O=C(c1ccc(F)cc1)C1CCN(CCn2c(=S)[nH]c3ccccc3c2=O)CC1` here?
The Potency was 26.6 µM (active).

For `O=C(Nc1ccc(S(=O)(=O)N2CCOCC2)cc1)c1cc(Cl)ccc1NS(=O)(=O)c1ccc(Cl)s1`, which Potency is on record?
Its Potency is “inactive”.

For `CCCCNc1ccc(C(=O)OCCOCCOCCOCCOCCOCCOCCOCCOCCOC)cc1`, which Potency is on record?
The Potency was “inactive”.

With `CN(C)c1ccc(C(c2ccccc2)c2ccc(N(C)C)cc2)cc1` as the compound, how does the Potency read?
Its Potency is 27.3 µM (active).

Which Potency does the source give for `COc1ccc(C)cc1[N+](=O)[O-]` here?
Its Potency is “inactive”.

With `O=C(O)c1ccc(-n2nc(-c3ccccc3O)nc2-c2ccccc2O)cc1` as the compound, how does the Potency read?
The Potency was 10.6 µM (active).
